# The supplement of paper PMC10105736
# Unmarked numbers belong to inactive results.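 How the source made its calls: active = MAPPIT score above the 99th percentile of random reference set scores in the same batch; inactive = at or below it.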
# Legend:
# Test in all cases: MAPPIT interaction score (arbitrary units); higher = stronger binary interaction signal, active = hit call of the paper
# Atx-1 = settings: MAPPIT configuration: N-C; pair source set: screen_4
# Protocol: (§1)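 MAPPIT in HEK293T cells: Drosophila bait and prey ORFs (from the FlyBi ORF collection) were co-transfected in quadruplicate, with two wells stimulated by erythropoietin. Interaction-dependent JAK-STAT activation was read out with a STAT-responsive firefly luciferase reporter. Positive calls use the 99th percentile of random reference set (RRS) scores within each batch […]. Batches Dvs01 and Dvs02 used the N-N configuration and Dvs04 the N-C configuration. Pairs come from FlyBi screens, CuraGen, DPiM, Finley Y2H, Lit-BM-16, Lit-BS-16 and RRS.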
# Adar = settings: MAPPIT configuration: N-N; pair source set: RRS
# Protocol: as §1
# ArfGAP3 = settings: MAPPIT configuration: N-N; pair source set: Curagen_high_conf
# Protocol: as §1
# Act57B = settings: MAPPIT configuration: N-N; pair source set: screen_1
# Protocol: as §1
# Art8 = settings: MAPPIT configuration: N-N; pair source set: Curagen_high_conf
# Protocol: as §1
# Arts = settings: MAPPIT configuration: N-N; pair source set: Finley_Y2H
# Protocol: as §1
# Pu = settings: MAPPIT configuration: N-N; pair source set: screen_1
# Protocol: as §1
# Vinc = settings: pair source set: Lit-BM-16
# Protocol: as §1
# 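Further: HEK293T cells with Epo stimulation, STAT-responsive firefly luciferase reporter, fold induction versus unstimulated cells divided by the larger fold induction of two negative controls lacking either bait or prey.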
binder,measurement,setting,value
CG9132 (protein) MEYESVLIVKPEVFIYKIPPRASNRGYRAGDWNLKEPTWTGRMRLVAKGTAVVLKLEDKTSGALFANCPIDTYPGVAIEAVSDSSRYFVIRVQDDNGRSAFLGLGFGDRSDSFDLNVALQDHFKWVKNQEQIEKEKTEPKQELDLGFKEGETIKINMRITKKDGSEGSSRTGKNKGSSGVLPPPPGGLGKIAPPPAAAAANTTVRQSPGVSPAHRPAAGGSEWTDYASAGGNQGQQNSANANWVQF,MAPPIT interaction score,Atx-1,2.48
GstZ2 (protein) MSTNLCPNASSSDIQPILYSYWRSSCSWRVRIAMNLKEIPYDIKPISLIKSGGEQHCNEYREVNPMEQVPALQIDGHTLIESVAIMHYLEETRPQRPLLPQDVHKRAKVREIVEIICSGIQPLQNLIVLIHVGEEKKKEWAQHWITRGFRAVEKALSTSAGKYCVGDEISMADCCLVPQVFNARRFHVDLRPYPIILRIDRELESNPAFRAAHPSNQPDCPPELPNK,MAPPIT interaction score,Adar,0.0763
CG16894 (protein) MWYSTVRNPSIALIKQGYHILAEYNLVKEELKNIYAIPSYACGLHWFGVIFVHSGIYAGSVFRFSILLPENFPADISLPTVVFSTEVLHPHICPQNKTLDLAHFLNEWRKDEHHIWHVLRYIQAIFADPEGSICTGQSSSGDLVIMDEVRNMNALNMLAKSRPEYIKRVQEQAILSRNLIYDRPPTEDPHYIIVEPYCAERHLKFMDQLKSPCWKEATSMDCSQPSEYLGHIDSSRQLDEEEANQVEKLHRGRIPEHQREESEVSL,MAPPIT interaction score,ArfGAP3,0.483
CG12206 (protein) MAAITSNVSRLEPMRGISIIIESPEVATATPPPATTTATAEAEAATKQVAPTAKSNSNTEMSLKSQAAGMLLAFGDTAATAKDNLETSYDTAAKSTAAPETNKIYPQLLLRIGGEIAGATASAEAAASAATAAAATATSPTIISCNGEIAASQAAATAADTAATLQHNNTVKIQIESQGQQRTLGKQISVVKLNEGVEEMQQHMCYLVDTSGQYSPCETLDSGTGSDLENHPQQQQQPQQVRSPQLELHLQTTRLMVNEEADHKHSPLETPSPVPKRAYSLTDDSEECDESSNSSLSCDSLHSGGLLPTTLLRDIRFRERASGPLVTKINGRPLQFETDGYYTFHVREHENFRSFGSNSSTEYEAQHFTDEQPGEDFVGFRDIRTAGKLAGNSTIKSAKGTVRGVKNRVRNGVATFLQLQQPNVKNYMEKDVGKVVLYTTSMGIIRDTYAKCANVKKILRTLLIKFEERDIFMSVEYQQEMRERMQDETIRVPQLFVEGQLIGDANIVERLNESGELRQLLRPYKSIATAYTCQTCGGYRMLPCPACNGSKKSMHRNHFTAEFVALKCMNCDEVGLIKCPNC,MAPPIT interaction score,Act57B,1.77
Ntmt (protein) MTTTLEEQLSDKLQMMDETTDKVQGSSKQKDDSSIAASSDAKTASPSSSDSSTKVAAPESEFYNKAQKYWSEVPATVNGMLGGLGYISAIDIQGSNVFLREIRVPGNRLALDCGAGIGRVTRNLLIPRFSCVDLVEQDPAFADKAREYCTSEDGSRGKVGQIYNVGLQKFTPTQQYDLVWTQWVLGHLTDRDLVSFFRRIKQGLAPGAFLCLKENVSSSKKTVEDRNDSSVTRPLDSYEHFLKEAGFRIVRKVKQQNFPKGLFPVYMIACKPVSKE,MAPPIT interaction score,Art8,3.74 (active)
CAP (protein) MEPGTIPSPVSAPVAAPVTPSAVAAPVQVVSPAAVAPAPAAPIAVTPVAPPPTLASVQPATVTIPAPAPIAAASVAPVASVAPPVVAAPTPPAASPVSTPPVAVAQIPVAVSAPVAPPVAATPTPVAPIPVAAPVIATPPVAASAPTPAAVTPVVSPVIATPPVVPANTTVPVAAPVAAVPAAVPVVAPVLAPAVAPAVAPVVAETPAPPPVAEIPVATIPECVAPLIPEVSVVATKPLAAAEPVVVAPPATETPVVAPAAASPHVSVAPAVETAVVAPVSASTEPPVAAATLTTAPETPALAPVVAESQVAANTVVATPPTPAPEPETIAPPVVAETPEVASVAVAETTPPVVPPVAAESIPAPVVATTPVPATLAVTDPDVTASAVPELPPVIAPSPVPSAVAETPVDLAPPVLPPVAAEPVPAVVAEETPETPAPASAPVTIAALDIPEVAPVIAAPSDAPAEAPSAAAPIVSTPPTTASVPETTAPPAAVPTEPIDVSVLSEAAIETPVAPPVEVTTEVAVADVAPPEAAADLIIEPVEPPAPIPDLLEQTTSVPAVEAAESTSSPIPETSLPPPNEAVASPEVAVAPITAPEPIPEPEPSLATPTEPIPVEAPVVIQEAVDAVEVPVTETSTSIPETTVEYPVAEKVLDPAITEAPVTTQEPDVANINDGAPATEITTPAVEIVTAAAEVSDTAIPLIDPPVPQEIAVAEIPETETKPAEVIVEQSTIPIEAPVPEVSKYAEPVISEAPAAEVPITAGDNPDNTSVGISEVVPTIAEKAVEEVPTSEIPEQSSSPSDSVPVAKITPLLRDLQTTDVSLLAIAATLDAIGEKLKDQKARNQQVMDRLCEIEKILGPPKSN,MAPPIT interaction score,Arts,0.381
same,MAPPIT interaction score,Pu,-0.205
same,MAPPIT interaction score,Vinc; MAPPIT configuration: N-C,2.37
same,MAPPIT interaction score,Vinc; MAPPIT configuration: N-N,2.53
